Drawing on PubChem BioAssay AID574 (The Scripps Research Institute Molecular Screening Center, 2007), this text covers activation for ten molecules.

Molecules are shown by their SMILES. The campaign covered roughly 65,000 compounds. About 450 (0.69%) were called active.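 The calls were made as follows: active = activation above a set limit, the screen-wide mean activation plus 3 SD (cut at about 8.5% in these data); inactive = the rest.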 What follows is part of a selection rich in actives, with near analogues and random picks from the rest.

Sequence of 5-hydroxytryptamine receptor 1E (Homo sapiens) (P28566 whole entry, looked up): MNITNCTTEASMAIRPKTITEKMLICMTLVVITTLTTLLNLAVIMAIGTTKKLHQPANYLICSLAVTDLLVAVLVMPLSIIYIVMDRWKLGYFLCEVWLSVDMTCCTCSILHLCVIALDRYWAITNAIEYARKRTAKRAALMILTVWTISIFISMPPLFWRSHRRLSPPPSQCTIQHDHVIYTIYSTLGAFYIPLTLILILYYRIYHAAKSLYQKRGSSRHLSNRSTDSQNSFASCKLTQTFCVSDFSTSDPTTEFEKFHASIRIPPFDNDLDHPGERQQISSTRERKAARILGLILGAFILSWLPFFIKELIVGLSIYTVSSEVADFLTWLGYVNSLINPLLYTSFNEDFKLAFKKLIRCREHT

The assay has as its target 5-hydroxytryptamine receptor 1E (Homo sapiens) (UniProt P28566). As to the kind of experiment: 5-HT1E receptor agonists, primary screen, cell-based, HTS (AID 574).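 Also: 100% = positive control agonist at 1 µM giving full maximal response.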 The note with it: CHO 5-HT1E Ga15 NFAT-bla reporter, FRET; at 6 µM; hits give high values.
Regarding `c1ccc2sc(C3CCCNC3)nc2c1` (stereo not given), the activation was 98.8% (active). `CC(=NC1CCN(Cc2ccccc2)CC1)c1c(O)n(C)c(=O)n(C)c1=O`: the activation was 0% (inactive).

Turning to `CC[N+]1(C)CCCC(OC(=O)C(O)(c2ccccc2)c2ccccc2)C1` (stereo not given), the activation is -0.1% (inactive). Regarding `Fc1cccc(F)c1CN1CCN(Cc2c(F)cccc2F)CC1`, the activation was 1.1% (inactive). For the molecule `COc1ccccc1CN1CCN(C(=O)Cc2ccccc2)CC1`, the activation is -0.5% (inactive). For `COc1ccc(CN2CCN(c3ccccc3F)CC2)c(OC)c1`, the activation is 54.1% (active). Turning to `O=C1NC(=O)C(C/C=C/c2ccccc2)C(=O)N1`, the activation was 0.1% (inactive). With `CC(C)c1ccc(OCC(=O)N2CCN(C)CC2)c(Br)c1`, the activation is -1.2% (inactive). Consider `CCOP(=S)(OCC)SCOC(=O)NCC(=O)OC`, for which the activation was -0.2% (inactive). With `Cc1ccc(P(=S)(c2ccc(C)o2)N2CCOCC2)o1`, the activation is -1.7% (inactive).
